HT1080-NT tox = qHTS for induction of synthetic lethality in tumor cells producing 2HG: qHTS for the HT-1080-NT fibrosarcoma cell line | HT-1080-NT fibrosarcoma viability, CellTiter-Glo ATP luminescence, 48 h | Potency, µM (top dose mostly 46.1 µM), for the others: at the top dose activity, negative = less viability, actives largely listed as cytotoxic | 360,000 compounds, 1.6% hits | AID 686970, 2013;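 also: NT is the 2HG producing partner of a matched IDH1 knockdown line; potency is read from the fitted curve at half-maximal effect; 0% = DMSO-treated cells and -100% = media-only wells without cells; nearly all actives have a fitted effect of over 55% in size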
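750 cells/well, RPMI + 5% FBS; 2 h settle, compound pin-transfer, 48 h at 37 degrees C. CellTiter-Glo 10 min RT, luminescence. Normalized to DMSO and media-only wells.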
IL-1B inflam inh = qHTS for Inhibitors of Inflammasome Signaling: IL-1-beta AlphaLISA Primary Screen. THP-1 LPS/ATP IL-1B secretion, AlphaLISA, 16 h; hits give low values. activity change, % at 57.5 µM. 360,000 compounds, 4.7% hits; in the data active = activity change below about -50%; inconclusive = mostly about -30% to -49%
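THP-1 cells pretreated 1 hr with compounds (up to 57.5 uM final), then stimulated with LPS (250 ng/mL final) plus ATP (1.25 mM final); secreted IL-1B measured by AlphaLISA after 16 hr, decreased signal indicating inhibition.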
DT40 TDP1 no CPT = qHTS for Inhibitors of human tyrosyl-DNA phosphodiesterase 1 (TDP1): qHTS in cells in absence of CPT | AID 686978, 2013 | DT40 Tdp1-/- hTDP1 cells, no CPT, ATP luminescence, 48 h | Potency, µM (doses to about 46.2 µM), inactives show at the top dose activity change, negative = growth inhibition, hits mostly inhibitors | 420,000 compounds, 15% hits; also: potency is read from the fitted curve at half-maximal effect; nearly all actives have a fitted effect of over 55% in size
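No-CPT arm: Tdp1-/-;hTDP1 DT40 cells (400/well) plus compounds, incubated ≥48 hr at 37 °C. Readout CellTiter-Glo luminescence.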
HT1080 IDH1KD tx = qHTS for induction of synthetic lethality in tumor cells producing 2HG: qHTS for the HT-1080-IDH1KD cell line. AID 686971, 2013. HT-1080 IDH1 knockdown viability, ATP luminescence, 48 h. 360,000 compounds, 2% hits. Potency, µM (highest dose often 46.1 µM), inactives show top-dose activity, negative = toxicity, usual class: cytotoxic;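 also: potency is read from the fitted curve at half-maximal effect; 0% = DMSO wells and -100% = cell-free medium wells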
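In this qHTS, HT-1080 cells depleted of IDH1 are exposed for 48 h at 37 °C to compound titrations. Toxicity is scored from CellTiter-Glo luminescence, with DMSO as full viability and medium alone as none.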
TDP1 cell CPT = qHTS for Inhibitors of human tyrosyl-DNA phosphodiesterase 1 (TDP1): qHTS in cells in presence of CPT | chicken DT40 Tdp1-/-;hTDP1 cells + 20 nM CPT, ATP luminescence, 48 h | Potency, µM (titrated, usually from 46.2 µM), without a hit: at the top dose activity change, negative = growth inhibition, usual class: inhibitors | 420,000 compounds, 12% hits; also: potency is read from the fitted curve at half-maximal effect; nearly all actives have a fitted effect of over 55% in size
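Cell growth measured by CellTiter-Glo luminescence after a minimum 48 h, 37 C compound exposure with 20 nM CPT in Tdp1-knockout DT40 cells stably expressing hTDP1, seeded 400/well; qHTS titration format.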
An asterisk follows results filed as active; u = inconclusive; x = no result shown; [ ] = another dose, or the depositor's remark. In the library only some 19% were active in any assay of this set; here they are far more common. Unless noted, calls follow the shape of the dose curve; as a rule, active = well fitted curve in the direction sought with a large enough effect; inconclusive = small, poorly fitted or top-dose-only effect, or another doubt; inactive = no such curve, though single readings can be large; an effect the other way counts as inactive or inconclusive. Unless noted, % is scaled to controls: 0 for no effect and ±100 for the full control effect.

SMILES	HT1080-NT tox	IL-1B inflam inh	DT40 TDP1 no CPT	HT1080 IDH1KD tx	TDP1 cell CPT
Cc1n(Cc2ccccc2)c2ccccc2[n+]1Cc1ccccc1	-16%	-72*	0.73µM*	u	1.2µM*
CCCn1nnc(NC(=S)NC(=O)c2ccccc2OC)n1	12%	-5	18µM*	8%	u
Cc1ccc(CN2C(=O)CCC2C(=O)NCCN2CCN(c3cccc(Cl)c3)CC2)cc1 (centres undefined)	-2%	u	15µM*	-15%	u
C#CCOCCOCCOCCNc1nc(N2CCN(C(=O)[C@H](CCC(=O)O)n3cc(C(N)CC(C)C)nn3)CC2)nc(N2CCN(C(=O)[C@H](CCC(=O)O)n3cc(C(N)CC(C)C)nn3)CC2)n1 (some centres undefined)	6%	14	-2%	7%	5%
CCN(c1ccccc1)C(CNS(=O)(=O)c1ccccc1)c1ccccc1 (centres undefined)	x	x	u	x	18µM*
O=C(COC(=O)c1ccccc1[N+](=O)[O-])NCCCc1ccccc1	13%	0	-3%	-3%	-13%
N#Cc1c(-c2ccc(Cl)cc2)c(C#N)c(=O)n(N)c1N	-5%	-1	29µM*	-2%	u
O=C(c1cc(COc2cccc3cnccc23)on1)N1CCCC(CCCO)C1 (centres undefined)	u	u	0.65µM*	u	1.2µM*
COc1ccc(C(=O)/C=C/c2cc(C(=O)O)cc3c2OCOC3)c(O)c1	u	-94*	23µM*	u	u
O=C(Cc1ccccc1F)Nc1ccc(SC(F)F)cc1	-3%	-55*	u	-5%	u
COc1ccc(NC(=O)C(=O)NCC(=O)Nc2cc(OC)ccc2OC)cc1	-12%	8	2%	-10%	-19%
CC[C@]1(O)C[C@@H]2CN(CCc3c([nH]c4ccccc34)[C@](C(=O)OC)(c3cc4c(cc3OC)N(C)[C@H]3[C@](O)(C(=O)OC)[C@@H](C(=O)OC)[C@@]5(CC)C=CCN6CC[C@@]43[C@@H]65)C2)C1	x	x	0.11µM*	x	0.084µM*
CC(C)NC(=O)N(C)C[C@H]1OCCCC[C@@H](C)Oc2ccc(NC(=O)C3CCCCC3)cc2C(=O)N([C@H](C)CO)C[C@@H]1C	-1%	-12	12µM*	-1%	u
Cc1ccc(-c2nc3cccnc3o2)cc1NC(=O)COc1ccc(Cl)cc1C	-1%	-1	u	-2%	u
CCCn1nc(C(=O)NNC(=O)Cc2ccc(S(=O)(=O)N3CCOCC3)s2)c2ccccc2c1=O	-1%	-10	-21%	-2%	-26%
O=C(CCl)Nc1cc(-c2ccccc2)nn1-c1ccccc1	5µM*	-105*	3.3µM*	1.6µM*	5.2µM*
COc1cc(NC(=O)c2[nH]c(C)c(C(C)=O)c2C)cc(OC)c1OC	7%	-15	-28%	-1%	-24%
COC(=O)c1ccc(Nc2nc(-c3ccccc3Cl)nc3ccccc23)cc1	x	x	16µM*	x	u
COc1ccc(N(Cc2cc3cc(C)ccc3[nH]c2=O)C(C)=O)cc1	7%	-9	-1%	4%	6%
CC1(C(=O)Nc2cccc3cccnc23)CCN1C(=O)CC1CC1 (centres undefined)	8%	20	-17%	0%	-23%
COc1ccc(-n2nc3c(N4CCC(C(=O)N5CCCCCC5)CC4)nnc(C)c3c2C)cc1	-18%	-15	u	u	u
COc1ccccc1CNC(=O)CN1C(=O)CSc2ccc(S(=O)(=O)N3CCCCC3)cc21	x	x	21µM*	x	u
c1csc(CNc2nc(Oc3ccncc3)c3sccc3n2)c1	-21%	u	-14%	u	-26%
Brc1ccc(CN2CCN(Cc3c[nH]c4ccccc34)CC2)cc1	23µM*	u	9.2µM*	21µM*	2.3µM*
O=C1CCC(C2CCc3cc(O)ccc3C2)C1 (centres undefined)	14%	5	-16%	7%	19%
SMILES	HT1080-NT tox	IL-1B inflam inh	DT40 TDP1 no CPT	HT1080 IDH1KD tx	TDP1 cell CPT
COc1cccc(NC(=O)Cn2c(=O)n(-c3ccc(C)cc3)c(=O)c3ccc(C(=O)NCc4ccco4)cc32)c1	x	x	u	x	16µM*
COC(=O)c1cn(C(=O)c2ccc(OC)cc2)c2ccccc12	u	8	4.6µM*	4.6µM*	8.2µM*
COC(=O)c1ccc(S(=O)(=O)N2CCCCCC2)n1C	-2%	-12	u	6%	-29%
S=C1NC[C@H](CC2CCCCC2)N1CCCCC1CCCCC1	12%	4	u	12%	16µM*
Cc1ccc(N2CCN(C(=O)Nc3cccc([N+](=O)[O-])c3)CC2C)cc1 (centres undefined)	-8%	-71*	u	-9%	-8%
CC(C)C[C@H](NC(=O)c1nc[nH]c1C(=O)NCc1ccc(CNC(=O)OC(C)(C)C)cc1)C(=O)OCc1ccccc1	-9%	0	21µM*	-1%	u
CC(=O)CSc1nc2nccnc2[nH]1	-3%	15	2%	8%	0%
CC1CN(S(=O)(=O)c2cccc(C(=O)OCC(=O)NCc3ccccc3)c2)CC(C)O1 (centres undefined)	-2%	14	u	1%	u
COc1ccc(-c2nc3ccccc3o2)cc1NC(=O)c1cccc2c(Cl)cccc12	x	x	0%	x	-17%
CC(NC(=O)CN1C(=O)NC2(CCCCCC2)C1=O)c1ccccc1 (centres undefined)	-3%	-13	-19%	-6%	-27%
CCc1ccc(NS(=O)(=O)c2ccc3[nH]cc(C(=O)N(C)Cc4ccco4)c(=O)c3c2)cc1	-4%	34	15µM*	-12%	u
FC(F)(F)c1ccccc1Cc1c(C2CCCCC2)nc2ccc(Br)cn12	u	-1	u	u	u
Cc1ccsc1-c1nc(CSCC(=O)N2CCN(c3ccccc3)CC2)c(C)o1	-5%	-16	u	-10%	15µM*
CC1(CCc2ccc3c(c2)OCO3)NC(=O)c2ccccc2N1 (centres undefined)	u	-14	u	u	23µM*
Cc1ccc(S(=O)(=O)N2CCN(C(=O)C3CCN(C(=O)c4ccc(F)cc4)CC3)CC2)c(C)c1	-15%	-7	10µM*	-14%	u
O=c1c2ccccc2[nH]c2ccc(O)cc12	3%	-71*	-25%	-2%	16%
O=C(COc1ccc(S(=O)(=O)N2CCCC2)cc1)N1CCN(c2ccccc2F)CC1	1%	29	u	-16%	u
CC(OC(=O)c1ccc2c(c1)S(=O)(=O)c1ccccc1C2=O)C(N)=O (centres undefined)	16%	41	-11%	0%	-16%
Cn1c2ccccc2c(=O)c2cc(C#CC3=CCCCC3)ccc21	4%	0	18µM*	-6%	7.3µM*

Compound activity: PubChem, National Center for Advancing Translational Sciences (NCATS)
